Results reported in PubChem BioAssay AID1159580 (chemical genetic matrix, 2015).
Among all 5,500 compounds or so, about 2,000 (36%) were called active. Not shown: some 18% with an inconclusive outcome. No stated cut-off is given here; in the data, active means normalized growth mostly below about 0.91 (no sharp cut-off); inconclusive means no clear call, values can overlap the other calls; inactive means mostly above about 0.92. Some of the results follow.

Experiment: chemical genetic growth profiling, strain panel (AID 1159580);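 further: tested at 20 µM; growth read once vehicle control cultures reached saturation at 30 °C; 1 = growth at the plate median or of vehicle wells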
Settings: growth OD
[1] = S. cerevisiae deletion strains, locus YBR229C, strain ROT2, stronger effect = lower value
[2] = S. cerevisiae deletion strains, locus YDL101C, strain DUN1, stronger effect = lower value
[3] = S. cerevisiae deletion strains, locus YJR043C, strain POL32, stronger effect = lower value
[4] = S. cerevisiae deletion strains, locus YJR075W, strain HOC1, stronger effect = lower value
[5] = S. cerevisiae deletion strains, locus YLR039C, strain RIC1, stronger effect = lower value
[6] = S. cerevisiae deletion strains, locus YLR262C, strain YPT6, stronger effect = lower value
[7] = S. cerevisiae deletion strains, locus YMR263W, strain SAP30, stronger effect = lower value
[8] = S. cerevisiae deletion strains, locus YMR307W, strain GAS1, stronger effect = lower value
[9] = S. cerevisiae deletion strains, locus YNL153C, strain GIM3, stronger effect = lower value
[10] = S. cerevisiae deletion strains, locus YPL055C, strain LGE1, stronger effect = lower value
[11] = S. cerevisiae deletion strains, locus YPL241C, strain CIN2, stronger effect = lower value

Measured: normalized growth

CC12CCC(O)CC1CCC1C2[C@H](O)CC2(C)C(C3=CC(=O)OC3)CCC12O (some centres not stated)
inactive: S. cerevisiae deletion strains, locus YBR021W, strain FUR4, stronger effect = lower value 1.02 | [1] 1.03 | S. cerevisiae deletion strains, locus YCL029C, strain bik1, stronger effect = lower value 1.01 | S. cerevisiae deletion strains, locus YDL035C, strain GPR1, stronger effect = lower value 1.07 | S. cerevisiae deletion strains, locus YDL074C, strain BRE1, stronger effect = lower value 1.08 | [2] 1.02 | S. cerevisiae deletion strains, locus YDL185W, strain tfp1, stronger effect = lower value 0.995 | S. cerevisiae deletion strains, locus YDL192W, strain arf1, stronger effect = lower value 1.01 | S. cerevisiae deletion strains, locus YDR101C, strain arx1, stronger effect = lower value 1.02 | S. cerevisiae deletion strains, locus YDR162C, strain NBP2, stronger effect = lower value 1.03 | S. cerevisiae deletion strains, locus YDR318W, strain mcm21, stronger effect = lower value 0.998 | S. cerevisiae deletion strains, locus YDR388W, stronger effect = lower value 0.983 | S. cerevisiae deletion strains, locus YDR502C, strain sam2, stronger effect = lower value 1 | S. cerevisiae deletion strains, locus YER110C, stronger effect = lower value 0.988 | S. cerevisiae deletion strains, locus YER155C, strain BEM2, stronger effect = lower value 1.01 | S. cerevisiae deletion strains, locus YER167W, strain BCK2, stronger effect = lower value 1.04 | S. cerevisiae deletion strains, locus YGL078C, strain dbp3, stronger effect = lower value 1 | S. cerevisiae deletion strains, locus YGL086W, strain mad1, stronger effect = lower value 0.992 | S. cerevisiae deletion strains, locus YGL248W, strain PDE1, stronger effect = lower value 1.02 | S. cerevisiae deletion strains, locus YGR135W, strain pre9, stronger effect = lower value 0.976 | S. cerevisiae deletion strains, locus YGR252W, strain gcn5, stronger effect = lower value 0.954 | S. cerevisiae deletion strains, locus YHR079C, strain IRE1 (second series), stronger effect = lower value 0.992 | S. cerevisiae deletion strains, locus YHR094C, strain hxt1, stronger effect = lower value 0.984 | S. cerevisiae deletion strains, locus YHR129C, strain ARP1, stronger effect = lower value 1.02 | S. cerevisiae deletion strains, locus YHR200W, strain rpn10, stronger effect = lower value 0.999 | S. cerevisiae deletion strains, locus YIL066C, strain RNR3, stronger effect = lower value 1.04 | S. cerevisiae deletion strains, locus YIL073C, strain SPO22, stronger effect = lower value 1.06 | S. cerevisiae deletion strains, locus YIL125W, strain kgd1, stronger effect = lower value 0.996 | S. cerevisiae deletion strains, locus YIR030C, strain dcg1, stronger effect = lower value 0.986 | S. cerevisiae deletion strains, locus YJL095W, strain BCK1, stronger effect = lower value 1.03 | S. cerevisiae deletion strains, locus YJL134W, strain LCB3, stronger effect = lower value 1.01 | S. cerevisiae deletion strains, locus YJL168C, strain set2, stronger effect = lower value 0.992 | S. cerevisiae deletion strains, locus YJL187C, strain SWE1 (second series), stronger effect = lower value 1.01 | [3] 1.06 | [4] 1.03 | S. cerevisiae deletion strains, locus YKL009W, strain mrt4, stronger effect = lower value 1.06 | S. cerevisiae deletion strains, locus YKL068W, stronger effect = lower value 1 | S. cerevisiae deletion strains, locus YKL085W, strain MDH1 (second series), stronger effect = lower value 1 | S. cerevisiae deletion strains, locus YKL085W, strain MDH1, stronger effect = lower value 1 | S. cerevisiae deletion strains, locus YKL190W, strain CNB1, stronger effect = lower value 1.02 | S. cerevisiae deletion strains, locus YKR001C, strain vps1, stronger effect = lower value 1.01 | [5] 1.1 | S. cerevisiae deletion strains, locus YLR058C, strain SHM2, stronger effect = lower value 1.03 | S. cerevisiae deletion strains, locus YLR102C, strain apc9, stronger effect = lower value 0.994 | [6] 1.16 | S. cerevisiae deletion strains, locus YLR268W, strain sec22, stronger effect = lower value 1.01 | S. cerevisiae deletion strains, locus YLR371W, strain rom2, stronger effect = lower value 0.991 | S. cerevisiae deletion strains, locus YLR418C, strain cdc73, stronger effect = lower value 0.957 | S. cerevisiae deletion strains, locus YML016C, strain PPZ1, stronger effect = lower value 1.02 | S. cerevisiae deletion strains, locus YML032C, strain rad52, stronger effect = lower value 1 | S. cerevisiae deletion strains, locus YML124C, strain tub3, stronger effect = lower value 1 | S. cerevisiae deletion strains, locus YMR078C, strain ctf18, stronger effect = lower value 1 | S. cerevisiae deletion strains, locus YMR223W, strain ubp8, stronger effect = lower value 0.983 | [7] 1.02 | [8] 1.08 | S. cerevisiae deletion strains, locus YNL067W, strain RPL9B, stronger effect = lower value 1.01 | [9] 1.03 | S. cerevisiae deletion strains, locus YNL233W, strain BNI4, stronger effect = lower value 1.03 | S. cerevisiae deletion strains, locus YNL250W, strain rad50, stronger effect = lower value 0.986 | S. cerevisiae deletion strains, locus YNL271C, strain bni1, stronger effect = lower value 0.995 | S. cerevisiae deletion strains, locus YNL298W, strain CLA4, stronger effect = lower value 1.02 | S. cerevisiae deletion strains, locus YNL307C, strain MCK1, stronger effect = lower value 0.987 | S. cerevisiae deletion strains, locus YNR052C, strain pop2, stronger effect = lower value 0.991 | S. cerevisiae deletion strains, locus YOL012C, strain htz1 0.714 | S. cerevisiae deletion strains, locus YOL147C, strain pex11, stronger effect = lower value 0.991 | S. cerevisiae deletion strains, locus YOR061W, strain CKA2, stronger effect = lower value 1.06 | S. cerevisiae deletion strains, locus YOR069W, strain VPS5, stronger effect = lower value 1.01 | S. cerevisiae deletion strains, locus YOR136W, strain idh2, stronger effect = lower value 1.01 | S. cerevisiae deletion strains, locus YOR144C, strain elg1, stronger effect = lower value 0.998 | S. cerevisiae deletion strains, locus YOR184W, strain ser1, stronger effect = lower value 1.05 | S. cerevisiae deletion strains, locus YOR316C, strain cot1, stronger effect = lower value 0.995 | [10] 1.07 | [11] 1.01 | S. cerevisiae deletion strains, locus YPR119W, strain clb2, stronger effect = lower value 0.994 | S. cerevisiae deletion strains, locus YPR141C, strain kar3, stronger effect = lower value 0.982 | S. cerevisiae deletion strains, locus YPR163C, strain tif3, stronger effect = lower value 0.998 | S. cerevisiae deletion strains, locus YPR167C, strain met16, stronger effect = lower value 0.993 | S. cerevisiae deletion strains, strain wtn01, stronger effect = lower value 1.01

CCOC(CN(c1ccc(F)cc1)S(=O)(=O)c1ccc(F)cc1F)OCC
inactive: S. cerevisiae deletion strains, locus YAL013W, strain DEP1, stronger effect = lower value 1 | [1] 1 | S. cerevisiae deletion strains, locus YCL061C, strain MRC1, stronger effect = lower value 1.01 | [2] 0.98 | S. cerevisiae deletion strains, locus YDL134C, strain PPH21, stronger effect = lower value 1.01 | S. cerevisiae deletion strains, locus YDR150W, strain NUM1, stronger effect = lower value 0.957 | S. cerevisiae deletion strains, locus YEL061C, strain CIN8, stronger effect = lower value 0.986 | S. cerevisiae deletion strains, locus YGR078C, strain PAC10, stronger effect = lower value 0.997 | S. cerevisiae deletion strains, locus YHR030C, strain SLT2, stronger effect = lower value 0.936 | S. cerevisiae deletion strains, locus YHR087W, strain rtc3, stronger effect = lower value 1.03 | [3] 0.989 | [4] 0.981 | [5] 0.96 | S. cerevisiae deletion strains, locus YLR058C, strain SHM2 (second series), stronger effect = lower value 0.996 | S. cerevisiae deletion strains, locus YLR085C, strain ARP6, stronger effect = lower value 1.01 | [6] 0.935 | S. cerevisiae deletion strains, locus YML094W, strain GIM5, stronger effect = lower value 0.999 | S. cerevisiae deletion strains, locus YMR219W, strain ESC1, stronger effect = lower value 0.994 | [7] 0.987 | [8] 0.731 | [9] 1.01 | S. cerevisiae deletion strains, locus YNL298W, strain CLA4 (second series), stronger effect = lower value 1.01 | S. cerevisiae deletion strains, locus YNL322C, strain KRE1, stronger effect = lower value 0.995 | S. cerevisiae deletion strains, locus YNR030W, strain Alg12, stronger effect = lower value 0.993 | S. cerevisiae deletion strains, locus YOL006C, strain TOP1, stronger effect = lower value 1.03 | [10] 1.04 | [11] 1 | S. cerevisiae deletion strains, locus YPR135W, strain CTF4, stronger effect = lower value 1.02 | S. cerevisiae strains, strain wild type, stronger effect = lower value 0.991
